# Screening results: PubChem, National Center for Advancing Translational Sciences (NCATS)
# Compounds with a hit are over-represented: about 6.6% of the library has one in this group of screens.
# MCF10A rereplic = induces DNA re-replication in MCF 10a normal breast cells; MCF 10A DNA re-replication, Hoechst nuclear intensity, 48 h; Potency, µM (doses to about 46.1 µM), for the others: at the highest dose activity, positive = re-replication, usual class: activators; 350,000 compounds, 2.9% hits; AID 624296; note: % of control where 0% means no effect; nearly all actives have a fitted effect of over 50% in size
# KB-3-1 tox = KB-3-1 parental cell cytotoxicity; KB-3-1 viability, CellTiter-Glo ATP luminescence, 72 h; Potency, µM (series often up to 46.1 µM), most hits filed as cytotoxic; 400,000 compounds, 1.4% hits; AID 1347075; note: % is set by controls: 0 for no effect and ±100 for the full control effect; nearly all actives have a fitted effect of over 60% in size
#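 Parental KB-3-1 adenocarcinoma cells in phenol-red-free DMEM with 10% FBS were pin-treated with compounds at several concentrations, incubated 72 h at 37 °C, and viability read by CellTiter-Glo luminescence; concentration-effect curves were fitted after normalization.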
# RGS4 inh = inhibitors of human regulator of G protein signaling 4; Transcreener GDP fluorescence polarization, RGS4-accelerated GTP hydrolysis; Potency, µM (highest dose often 114 µM), for inactives: at the top dose activity change, negative = inhibition, hits mostly inhibitors; 390,000 compounds, 0.039% hits; note: % is set by controls: 0 for no effect and ±100 for the full control effect; nearly all actives have a fitted effect of over 75% in size
# Target sequence (P49798 whole entry, looked up): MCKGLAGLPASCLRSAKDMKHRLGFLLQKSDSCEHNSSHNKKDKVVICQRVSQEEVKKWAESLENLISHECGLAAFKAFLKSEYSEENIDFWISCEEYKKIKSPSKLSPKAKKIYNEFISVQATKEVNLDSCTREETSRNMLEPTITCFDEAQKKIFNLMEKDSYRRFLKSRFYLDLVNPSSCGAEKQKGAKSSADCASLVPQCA
#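 MLSMR compounds (23 nl, pin-transferred) preincubated 10 min at room temperature with a 500nM (2x) first reagent, then RGS4 at 900nM (2x) plus Transcreener GDP mix added; fluorescence polarization (620/688 nm) read before and after 90 min at 30 °C.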
# KB-V1 MDR tox = KB-V1 MDR subline cytotoxicity. KB-V1 MDR cells viability, CellTiter-Glo, 72 h. Potency, µM (titrated, usually from 46.1 µM), usual class: cytotoxic. 400,000 compounds, 3.4% hits; note: % is set by controls: 0 for no effect and ±100 for the full control effect; nearly all actives have a fitted effect of over 60% in size
#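 Following 72 h at 37 degrees C with compound, KB-V1 cell viability was read by CellTiter-Glo luminescence, medium being phenol-red-free DMEM plus 10% FBS; concentration-response parameters came from normalized, curve-fitted qHTS data.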
# SW480 rereplic = DNA re-replication induction in SW480 cells; SW480 DNA re-replication, Hoechst DNA content imaging, 48 h; Potency, µM (highest dose often 46.1 µM), for the others: top-dose re-replication activation, hits mostly activators; 340,000 compounds, 1.8% hits; note: % of control where 0% means no effect; nearly all actives have a fitted effect of over 55% in size
#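 First, 250 cells per well were seeded. Next, compound or vehicle (23 nL) was pinned in, plates sat 48 hr at 37 C. Finally Hoechst was added for 40 min before fluorescence scanning.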
# PTAP TSG101 blk = blocks PTAP/TSG101 interaction to inhibit HIV-1 budding; Potency, µM (highest dose often 115 µM), inactives show at the top dose activity change, negative = inhibition, usual class: inhibitors; Q99816; Fluorescence polarization, FITC-PTAP peptide / Tsg101 binding; 340,000 tested, under 10 active; active = well fitted inhibition curve with a large enough effect in the main read-out, with a control signal flat, not every such curve was filed as active; inconclusive = small, poorly fitted or top-dose-only effect, or effect the other way, or a change in a side signal; inactive = no such curve, though single readings can be large or run the other way; note: % of control where 0% means no effect
# Target sequence (Q99816 whole entry, looked up): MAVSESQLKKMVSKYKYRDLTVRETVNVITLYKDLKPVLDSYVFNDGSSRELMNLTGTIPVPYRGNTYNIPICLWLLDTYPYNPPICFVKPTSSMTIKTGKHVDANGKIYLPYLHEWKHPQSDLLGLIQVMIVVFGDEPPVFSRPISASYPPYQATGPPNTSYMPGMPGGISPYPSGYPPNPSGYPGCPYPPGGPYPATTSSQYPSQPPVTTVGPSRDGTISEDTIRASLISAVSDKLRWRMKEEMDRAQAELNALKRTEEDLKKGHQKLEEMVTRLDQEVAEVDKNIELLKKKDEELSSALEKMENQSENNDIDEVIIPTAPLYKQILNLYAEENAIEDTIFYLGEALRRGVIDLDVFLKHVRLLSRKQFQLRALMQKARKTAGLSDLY
#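 FP read-out: FITC-PTAP peptide, 50 nM final, binding Tsg101 binding domain, 10 uM final; 20 min, r.t.; 10 mM HEPES pH 7.5, 0.15 M NaCl, 0.01% Tween 20, 3 mM EDTA, 0.1 mM TCEP.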
# * = called active by the depositor; i = inactive; u = inconclusive; x = no result shown; [ ] = dose if it differs, or a comment. Unless noted, calls come from the whole dose curve; as a rule, active = well fitted curve in the direction sought with a large enough effect; inconclusive = small, poorly fitted or top-dose-only effect, or another doubt; inactive = no such curve, though single readings can be large; an effect the other way counts as inactive or inconclusive. Potency is the fitted concentration of half-maximal effect.
SMILES,MCF10A rereplic,KB-3-1 tox,RGS4 inh,KB-V1 MDR tox,SW480 rereplic,PTAP TSG101 blk
Cc1ccsc1/C=N/Nc1ncnc2nc[nH]c12,0%,i,19%,i,-10%,-3%
Brc1cc2c(cc1C1Nc3ccccc3C3C=CCC31)OCO2 (stereo unspecified),u,u,-8%,u,16µM*,2%
Cc1onc(-c2ccccc2)c1C(=O)Nc1ncc([N+](=O)[O-])s1,u,u,-19%,23µM*,14%,-4%
COc1ccc(NC(=O)CC2C(=O)N(c3ccc(F)cc3)C(=O)N2Cc2ccc3c(c2)OCO3)cc1 (stereo unspecified),x,i,6%,i,x,x
Cc1ccc2c(c1)c1c3n2CCN(CCC#N)C3CCC1 (stereo unspecified),x,i,x,18µM*,x,x
Cc1ccc(NC(=O)COc2ccc(Cl)cc2Cl)cc1S(=O)(=O)N1CCOCC1,11%,i,18%,u,-1%,-2%
Cc1cc(-n2c(C)cc(C(=O)CN3C(=O)C(=O)N(C)C3=O)c2C)no1,2%,i,31%,i,-8%,-4%
C/C(=N\Nc1nc(-c2ccccn2)nc2ccccc12)c1ccc(F)cc1,7%,i,-32%,u,u,0%
COc1cc2ncnc(N(C)Cc3cccs3)c2cc1-c1ccc2c(c1)OCO2,x,i,x,i,x,x
COc1cc(OC)cc(C(=O)NCC(=O)N2CC=C(c3ccccc3)CC2)c1,u,5.8µM*,-29%,7.3µM*,7.3µM*,-4%
O=C(C1CCN(S(=O)(=O)c2c(Cl)cccc2Cl)CC1)N1CCCCCCC1,0%,i,15%,i,4.1µM*,-8%
CCc1ccccc1NC(=O)CN(Cc1ccccc1)S(=O)(=O)c1ccc2nc(C)sc2c1,x,i,0%,i,x,x
O=C(NCCC1=CCCCC1)c1coc(=O)c(Br)c1,12µM*,u,-4%,u,9.2µM*,-9%
Cc1cccc(COc2ccc(/C=N/NC(=O)c3nnn(-c4nonc4N)c3CN3CCCCC3)cc2)c1,16µM*,i,9%,u,-24%,-6%
CCn1c(SCC(=O)N2CCCC2)nc2ccccc2c1=O,-1%,i,-3%,6.5µM*,-1%,-1%
Cc1ccc(-c2ccnc(N3CCC(C(N)=O)CC3)n2)cc1,x,i,x,i,x,x
COC(=O)C1=C(C)NC2=C(C(=O)CC(c3cccs3)C2)C1c1ccsc1 (stereo unspecified),u,u,67%,7.3µM*,u,-3%
O=S(=O)(Nc1nc2ccccc2nc1Nc1cccc(S(=O)(=O)N2CCCCC2)c1)c1ccccc1,u,15µM*,-17%,7.3µM*,14%,-8%
CCOC(=O)c1cccc(NC(=O)c2cc3c(Cl)nc4ccc(C)cc4c3s2)c1,x,i,28%,i,x,x
COc1ccc(-c2nc(C)c(CCNS(=O)(=O)c3ccc(F)cc3)s2)cc1OC,x,u,6%,9.2µM*,x,x
CC(C)NC(=O)c1sc2nc(-c3cccs3)cc(-c3cccs3)c2c1N,3.7µM*,i,-36%,i,u,-10%
O=C(O)Cc1cn(Cc2ccc(F)cc2)c2ccccc12,7%,i,-4%,i,-3%,-7%
COc1cccc2c1cc1c(=O)n(CC(=O)NCc3ccco3)nc(C)n12,x,x,23%,x,x,x
CCCCNC(=S)N/N=C1\C(=O)c2cccc3cccc1c23,12%,i,-4%,u,0%,-6%
Cc1ccc(NC(=O)CSc2nc(-c3ccco3)nc3cc(=O)[nH]n23)cc1C,x,i,-31%,i,x,x
SMILES,MCF10A rereplic,KB-3-1 tox,RGS4 inh,KB-V1 MDR tox,SW480 rereplic,PTAP TSG101 blk
COc1ccc(N/C=C(\C#N)c2nc3ccccc3n2C)c(OC)c1,u,i,-14%,21µM*,17%,1%
Cc1ccc2nc(-c3ccc(NC(=O)CCN4C(=O)c5ccccc5C4=O)cc3)sc2c1,18%,i,23%,i,-1%,0%
O=C(NCCO)c1cccc(Nc2nc(-c3ccccc3)c3cc(Cl)ccc3n2)c1,u,i,-10%,16µM*,16µM*,-9%
COC(=O)c1c(C(=O)OC)c(-c2ccc(C)cc2)n2c1CCC2,-1%,i,3%,15µM*,0%,-8%
O=C(CCCSc1ccccc1)Nc1nc(-c2ccco2)c(-c2ccco2)s1,15µM*,i,u,u,0%,2%
CN(C)c1ccc(-c2ccc(CCO)cc2)cc1,x,i,x,i,x,x
CC(C)COC(=O)N1CCN(S(=O)(=O)c2ccc3c(c2)CCC3)CC1,7%,i,-11%,15µM*,-9%,-6%
COc1ccc(S(=O)(=O)N2CCOCC2)cc1NC(=O)CO/N=C/c1ccccc1OC(F)F,30%,i,-12%,u,u,-4%
COc1cc(CCC(=O)Nc2ccc(Cl)c(C(F)(F)F)c2)cc(OC)c1OC,17%,i,26%,16µM*,2%,-4%
CN(Cc1ccccc1)C(=O)c1cccc(NC(=O)c2nsc3ccccc23)c1,x,i,-14%,i,x,x
CN(C)c1ccc(/C=C2\Oc3ccc(C#Cc4cccc(N)c4)cc3C2=O)cc1,4.6µM*,u,-44%,i,5.2µM*,u
Cc1ccc(N2CC(NC(=O)C3CCCCC3)CC2=O)cc1C (stereo unspecified),x,x,-9%,x,x,x
CCCCCCCCCCOCC(O)CN (stereo unspecified),u,x,x,x,0%,x
Cc1cccc(Nc2nnc(-c3ccc(C)c(S(=O)(=O)NCC4CCCO4)c3)c3ccccc23)c1 (stereo unspecified),x,i,-4%,i,x,x
Cc1[nH]n(-c2nc(-c3cccc([N+](=O)[O-])c3)cs2)c(=O)c1C,14%,i,-30%,16µM*,-3%,0%
Cc1cc(N2CCCCC2)nc2ccc(NC(=O)c3ccc(Br)o3)cc12,8.2µM*,u,-23%,u,u,0%
Cc1ccc(NC(=O)C2CCCN2S(=O)(=O)c2ccc3nc(-c4ccccc4)[nH]c3c2)cc1F (stereo unspecified),x,x,20%,x,x,x
O=C(NCC(=O)N1CCCCCC1)c1ccc(OC(F)F)cc1,0%,i,38%,i,-5%,-10%
CC(=O)Nc1nonc1-c1nc2ccccc2n1Cc1ccccc1,u,15µM*,11%[11.4 µM],16µM*,u,-3%
Cc1ccc(-n2c(C3CC3c3ccc(Cl)cc3)n[nH]c2=S)cc1 (stereo unspecified),u,i,u,21µM*,u,-7%
